Laboratory results published in PubChem BioAssay.
Calls of active or inactive are those of the source.

How the values were obtained:
[1] = test system: Plasmodium falciparum Sir2 (PF13_0152, Sir2A); assay: pfSir2 binders on small-molecule microarrays, primary screen, biochemical, small-molecule microarray, 635 nm fluorescence (AID 1098); conditions: small-molecule microarray binding, fluorescence 635 nm; higher = more signal;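 note: score merges spot fluorescence intensity with its signal-to-noise ratio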
[2] = small-molecule microarray binders of probe aDKK1, primary screen, biochemical, biotinylated probe, 635/667 nm fluorescence (AID 1099); conditions: higher = more signal;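 note: score merges 667nm spot fluorescence with signal to noise across triplicate slides; reference of the scale not given here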
[3] = small-molecule microarray binders of probe aCHRDL2, primary screen, biochemical, biotinylated probe, 635/667 nm fluorescence (AID 1100); conditions: higher = more signal
[4] = splicing luciferase reporter signal modulators, primary screen, spliceosome inhibition project, cell-based, HEK293, splice +/- reporter (AID 1101); conditions: luminescence, 24 h, higher = more signal, called active from +8 up or from −8 down;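 note: HEK293 cells carrying a splicing-competent luciferase reporter gene; test concentration not given here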
[5] = target: Fibroblast growth factor 10 (Homo sapiens) (UniProt O15520); assay: FGF10 binders on small-molecule microarrays, primary screen, biochemical, small-molecule microarray, 635 nm fluorescence (AID 1102); conditions: FGF10 binding, fluorescence 635 nm, higher = more signal
[6] = test system: glycogen synthase kinase-3 (GSK3A per assay name; protocol says GSK3B); assay: GSK3 binders on small-molecule microarrays, primary screen, biochemical, small-molecule microarray, 635 nm fluorescence, GSK3A (AID 1103); conditions: small-molecule microarray binding, fluorescence 635 nm; higher = more signal; note: the record names both GSK3A and GSK3B
[7] = target: Epidermal growth factor receptor (Homo sapiens) (UniProt P00533); assay: EGFR binders on small-molecule microarrays, primary screen, biochemical, small-molecule microarray, 635 nm fluorescence (AID 1104); conditions: EGFR binding, higher = more signal;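 note: score merges 667 nm emission intensity with spot signal to noise over triplicate slides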
[8] = target: Follistatin-related protein 3 (Homo sapiens) (UniProt O95633); assay: FSTL3 binders on small-molecule microarrays, primary screen, biochemical, small-molecule microarray, 635 nm fluorescence (AID 1105); conditions: FSTL3 binding, higher = more signal;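 note: score merges emission near 667 nm and signal to noise per printed spot across three slides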
[9] = target: Dickkopf-related protein 1 (Homo sapiens) (UniProt O94907); assay: DKK1 binders on small-molecule microarrays, primary screen, biochemical, small-molecule microarray, 635 nm fluorescence scan (AID 1106); conditions: DKK1 binding, higher = more signal;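 note: score merges emission near 667 nm with signal to noise over three replicate slides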
[10] = test system: Inhibin beta A chain (activin A); assay: INHBA (activin A) binders on microarrays, primary screen, biochemical, small-molecule microarray, 635 nm fluorescence scan (AID 1107); conditions: small-molecule microarray binding, higher = more signal;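 note: mouse activin A protein probed at 4.33 µg/mL on printed slides; score merges bound-protein fluorescence near 667 nm with spot signal-to-noise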

Follistatin-related protein 3 (Homo sapiens), sequence (O95633 whole entry, looked up): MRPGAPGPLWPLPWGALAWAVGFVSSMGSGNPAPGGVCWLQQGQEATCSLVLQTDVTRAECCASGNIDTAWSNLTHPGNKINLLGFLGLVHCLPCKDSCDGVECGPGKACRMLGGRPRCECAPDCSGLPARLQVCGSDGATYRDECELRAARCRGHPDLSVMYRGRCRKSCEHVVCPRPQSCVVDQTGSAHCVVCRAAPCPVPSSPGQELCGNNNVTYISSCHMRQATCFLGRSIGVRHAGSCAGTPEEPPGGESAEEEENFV
Epidermal growth factor receptor (Homo sapiens), sequence (P00533 whole entry, looked up): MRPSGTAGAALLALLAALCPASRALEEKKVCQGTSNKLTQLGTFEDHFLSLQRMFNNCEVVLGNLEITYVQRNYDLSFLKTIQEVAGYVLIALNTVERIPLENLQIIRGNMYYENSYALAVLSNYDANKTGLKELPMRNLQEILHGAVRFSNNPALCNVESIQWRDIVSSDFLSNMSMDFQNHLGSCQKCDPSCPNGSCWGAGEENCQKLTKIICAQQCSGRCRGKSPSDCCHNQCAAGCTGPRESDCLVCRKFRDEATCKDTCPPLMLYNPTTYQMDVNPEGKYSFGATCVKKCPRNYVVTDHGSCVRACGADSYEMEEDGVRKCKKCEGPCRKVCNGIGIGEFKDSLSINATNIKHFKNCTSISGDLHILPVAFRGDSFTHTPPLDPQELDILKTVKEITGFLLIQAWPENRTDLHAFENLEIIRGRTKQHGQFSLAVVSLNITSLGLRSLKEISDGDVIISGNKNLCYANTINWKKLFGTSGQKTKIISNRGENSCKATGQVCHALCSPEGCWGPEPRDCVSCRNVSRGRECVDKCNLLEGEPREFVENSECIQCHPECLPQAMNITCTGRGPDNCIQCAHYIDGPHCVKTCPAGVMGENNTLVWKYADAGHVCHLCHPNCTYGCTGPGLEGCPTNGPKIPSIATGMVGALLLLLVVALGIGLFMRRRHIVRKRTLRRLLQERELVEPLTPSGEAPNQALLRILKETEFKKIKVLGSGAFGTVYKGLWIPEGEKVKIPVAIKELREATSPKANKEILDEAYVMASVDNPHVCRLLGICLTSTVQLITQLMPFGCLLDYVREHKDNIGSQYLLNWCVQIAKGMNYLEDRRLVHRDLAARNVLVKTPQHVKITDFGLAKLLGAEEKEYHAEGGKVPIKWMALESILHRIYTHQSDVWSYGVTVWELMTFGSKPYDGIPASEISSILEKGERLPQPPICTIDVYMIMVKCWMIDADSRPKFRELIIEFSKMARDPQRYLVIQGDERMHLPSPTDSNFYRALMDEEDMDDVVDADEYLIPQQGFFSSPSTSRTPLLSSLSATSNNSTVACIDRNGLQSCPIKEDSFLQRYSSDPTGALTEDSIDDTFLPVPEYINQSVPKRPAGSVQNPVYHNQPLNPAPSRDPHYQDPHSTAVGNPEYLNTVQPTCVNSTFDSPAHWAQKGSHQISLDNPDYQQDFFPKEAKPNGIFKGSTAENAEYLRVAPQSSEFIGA
Fibroblast growth factor 10 (Homo sapiens), sequence (O15520 whole entry, looked up): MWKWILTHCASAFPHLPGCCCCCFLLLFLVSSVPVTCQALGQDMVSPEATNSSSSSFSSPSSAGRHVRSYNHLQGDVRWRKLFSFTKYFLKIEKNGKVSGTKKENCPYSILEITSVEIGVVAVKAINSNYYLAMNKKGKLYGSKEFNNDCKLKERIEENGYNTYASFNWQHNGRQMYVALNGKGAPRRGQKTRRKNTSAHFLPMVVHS
Dickkopf-related protein 1 (Homo sapiens), sequence (O94907 whole entry, looked up): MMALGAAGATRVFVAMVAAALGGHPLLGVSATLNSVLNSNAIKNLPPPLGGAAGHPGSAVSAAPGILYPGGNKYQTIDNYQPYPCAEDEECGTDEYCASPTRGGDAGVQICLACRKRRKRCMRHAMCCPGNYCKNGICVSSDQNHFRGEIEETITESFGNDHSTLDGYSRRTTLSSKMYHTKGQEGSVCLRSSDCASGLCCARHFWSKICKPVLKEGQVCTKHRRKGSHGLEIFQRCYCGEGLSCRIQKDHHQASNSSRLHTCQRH

| SMILES | composite z-score [1] | composite z-score [2] | composite z-score [3] | z-score [4] | composite z-score [5] | composite z-score [6] | composite z-score [7] | composite z-score [8] | composite z-score [9] | composite z-score [10] |
| --- | --- | --- | --- | --- | --- | --- | --- | --- | --- | --- |
| COc1ccc([Si](C)(C)[C@H]2[C@H](CCO)O[C@@]3(C(=O)N(Cc4cccc(N5C(=O)COc6ccccc65)c4)c4ccccc43)[C@@H]2C)cc1 | 0.957 | 0.0114 | 0.122 | -2.17 (inactive) | -0.222 | -0.585 | -0.686 | 0.0253 | 0.125 | -0.348 |
| COc1ccc(CCNC(=O)[C@@]2(Sc3ccc(C)cc3)CC(=O)N(C3Cc4ccccc4C3)[C@@H]2c2ccc(CO)cc2)cc1 | 0.672 | 0.167 | -0.0208 | -1.67 (inactive) | 1.78 | 1.27 | 0.494 | 1.51 | 2.06 | 1.23 |
| CC(C)(C)N1CC=CC23O[C@@H]4C=CCOC(=O)[C@@H]4[C@H]2C(=O)N(CCCCCCO)[C@@H]3C1=O (stereo not given in full) | 1.09 | -0.102 | 0.65 | 0.804 (inactive) | -1.59 | -0.708 | -1.04 | -1.34 | -1.34 | 0.294 |
| COCCOC(=O)N1C(=O)[C@@]2(c3cc(C#CC4=CCCCC4)ccc31)[C@H](C(=O)N1CCCCCCC1)[C@H]1C(=O)O[C@H](c3ccccc3)[C@H](c3ccccc3)N1[C@@H]2c1ccc(O)cc1 | 0.376 | 0.923 | 1 | -0.802 (inactive) | 0.277 | 0.409 | 0.285 | 0.735 | 0.163 | 1.41 |
| CN1C(=O)C2C=CC(C(O)c3ccc(F)cc3)N(Nc3ccccc3)C2C1=O (stereo not given) | 1.4 | 0.4 | 0.902 | 0.909 (inactive) | 0.0186 | -0.433 | -0.165 | 0.578 | -0.463 | 0.623 |
| COCCOC(=O)N1C(=O)[C@@]2(c3ccccc31)[C@H](C(=O)N1CCN(c3ncccn3)CC1)[C@H]1C(=O)O[C@H](c3ccccc3)[C@H](c3ccccc3)N1[C@@H]2c1ccc(O)cc1 | 1.59 | 0.184 | 0.573 | 0.554 (inactive) | 0.745 | 0.53 | 0.0611 | -0.11 | 0.278 | -0.66 |
| COc1ccc(CCN2C(=O)[C@@]3(Cc4ccccc42)c2ccccc2C(=O)N(Cc2ccccc2OC)[C@H]3c2ccc(CO)cc2)cc1 | 0.9 | 0.533 | 0.406 | -0.942 (inactive) | -0.783 | -0.49 | -0.951 | -1.14 | -1.33 | 0.359 |
| C=C(C)[C@@H]1CC=C(C(O)C2C=CC3C(=O)N(c4ccccc4)C(=O)C3N2Nc2ccccc2F)CC1 (stereo not given in full) | 1.15 | 0.671 | 0.972 | 0.869 (inactive) | 1.08 | 1.3 | 0.662 | 1.42 | -0.112 | 0.725 |
| CO[C@H]1O[C@H](CO)[C@@H](OC(=O)Nc2ccc3c(c2)OCO3)[C@H](OC(=O)c2cc3ccccc3[nH]2)[C@H]1OC(=O)c1cc2ccccc2[nH]1 | 0.787 | -0.0268 | -0.161 | -1.87 (inactive) | 0.247 | -0.0406 | -0.194 | 0.238 | 0.283 | 1.46 |
| C=CCOC(=O)[C@H]1[C@@H]2C(=O)O[C@@H](c3ccccc3)[C@@H](c3ccccc3)N2[C@@H](c2ccc(OCCOC(=O)[C@H]3C[C@H]4C(=O)N[C@@H](CC(C)C)C(=O)N4[C@H]3c3cccc(OCCO)c3)cc2)[C@]12C(=O)Nc1ccc(I)cc12 | 1.36 | -0.122 | 0.18 | 0.642 (inactive) | 1.33 | 1.31 | 1.21 | 0.919 | 0.963 | 0.535 |
| C=C(/C(=C/C[C@H](OC(C)=O)c1ccccc1OCCO)c1cc(C(=O)OC)ccc1OC)C(C)C | 1.64 | -0.15 | -0.192 | -0.736 (inactive) | 0.634 | -0.122 | -0.167 | 0.0218 | -0.0716 | 0.721 |
| CCCC[C@@H]1C[C@H]1[C@@H](NC(=O)Cc1ccccc1)c1ccc(-c2ccccc2)cc1 | -0.146 | -0.0423 | 0.712 | -1.26 (inactive) | 0.0191 | 0.117 | 0.172 | 0.135 | -0.46 | 0.685 |
| CCCC[C@@H](O)C1=C(COc2ccccc2)C[C@H]2C(=O)N(C)C(=O)[C@H]2[C@H]1CO | 0.119 | -0.423 | -0.575 | -1.3 (inactive) | -0.0816 | -0.0425 | -0.333 | -0.0008 | -0.0034 | 0.799 |
